POLK inh = qHTS for Inhibitors of Polymerase Kappa; DNA polymerase kappa (Homo sapiens), Q9UBT6; hit rate 0.53% among 400,000; purified Pol kappa, fluorescent DNA synthesis assay, 10 min; Potency, µM (titrated, usually from 107 µM), for inactives: at the top dose activity, negative = inhibition, actives largely listed as inhibitors; AID 588579, 2011; further: potency means the concentration at half of the fitted maximal effect; on the % scale 0 is the no-effect control and ±100 the full control effect
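Here, compound and 10 nM enzyme are combined for 15 min at room temperature; adding 50 nM substrate (final) starts DNA synthesis, tracked by fluorescence at 0 and 10 min against buffer-only wells.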
FEN1 inhibitor = qHTS Assay for the Inhibitors of Human Flap endonuclease 1 (FEN1); hit rate 0.35% among 390,000; P39748; Potency, µM (top dose mostly 114 µM), for the others: at the highest dose activity change, negative = inhibition, hits mostly inhibitors; AID 588795, 2011; Recombinant FEN1 flap cleavage, fluorescence, 15 min; further: potency means the concentration at half of the fitted maximal effect; on the % scale 0 is the no-effect control and ±100 the full control effect; nearly all actives have a fitted effect of over 65% in size
Target sequence (P39748 whole entry, looked up): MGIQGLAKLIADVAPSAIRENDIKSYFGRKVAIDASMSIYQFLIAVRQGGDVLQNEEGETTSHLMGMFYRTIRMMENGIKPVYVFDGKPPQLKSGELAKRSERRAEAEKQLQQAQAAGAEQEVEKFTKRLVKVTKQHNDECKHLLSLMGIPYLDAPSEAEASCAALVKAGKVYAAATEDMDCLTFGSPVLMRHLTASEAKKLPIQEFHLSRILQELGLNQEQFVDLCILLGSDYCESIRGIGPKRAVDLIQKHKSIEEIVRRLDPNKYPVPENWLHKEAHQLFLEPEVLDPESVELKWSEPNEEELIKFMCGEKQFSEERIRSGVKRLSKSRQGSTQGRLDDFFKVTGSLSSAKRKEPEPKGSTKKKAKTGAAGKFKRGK
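Steps: FEN1 (10 nM) dispensed; compound added by pin tool; 15 min at room temperature; substrate added to 50 nM final; reads at 0 min and 15 min; data normalized and fitted (four-parameter Hill).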
POLB inh = qHTS Assay for Inhibitors of DNA Polymerase Beta; Pol beta primer extension/strand displacement, fluorescence kinetic; hit rate 1.3% among 340,000; AID 485314, 2010; P06746; Potency, µM (titrated, usually from 114 µM), without a hit: top-dose activity change, negative = inhibition, usual class: inhibitors; further: potency means the concentration at half of the fitted maximal effect; on the % scale 0 is the no-effect control and ±100 the full control effect
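Curves were derived by four-parameter Hill fits of normalized qHTS data. The kinetic fluorescent primer-extension read was taken at 0 and 10 min after 50 nM substrate, following a 15 min room-temperature preincubation of 10 nM enzyme with compounds.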
PI5P4K alpha inh = qHTS for Inhibitors of phosphatidylinositol 5-phosphate 4-kinase (PI5P4K); Phosphatidylinositol 5-phosphate 4-kinase type-2 alpha (Homo sapiens), P48426; PI5P4Kalpha enzyme, ADP-Glo luminescence, 60 min; hits give low values; max response, %; hit rate 1.2% among 330,000; AID 652105, 2013; active means max response of -50% or lower; inconclusive means between -30% and -50%; inactive means -30% or higher; further: value at the top dose of about 77 µM; on the % scale 0 is the no-effect control and ±100 the full control effect
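Luminescence from ADP-Glo served as readout of PI5P4Kalpha activity in a qHTS format. Reaction: enzyme, substrate, compound, ATP at 5 microM final, 60 min at RT.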
POLI inh = qHTS for Inhibitors of Polymerase Iota; Pol iota fluorescent replication assay, 10 min; DNA polymerase iota (Homo sapiens), Q9UNA4; Potency, µM (top dose mostly 115 µM), for the others: at the top dose activity, negative = inhibition, actives largely listed as inhibitors; hit rate 1% among 390,000; AID 588590, 2011; further: potency means the concentration at half of the fitted maximal effect
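Fluorescent replication assay read twice, at 0 min and 10 min after adding 50 nM (final) substrate. Enzyme (10 nM) and compounds were first incubated 15 min at room temperature; enzyme-free buffer wells were negative controls.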
POLH inh = qHTS for Inhibitors of Polymerase Eta | DNA polymerase eta (Homo sapiens), Q9Y253 | recombinant Pol eta, fluorescent DNA replication assay | Potency, µM (series often up to 114 µM), for inactives: top-dose activity change, negative = inhibition, hits mostly inhibitors | hit rate 1.2% among 390,000 | AID 588591, 2011; further: potency means the concentration at half of the fitted maximal effect; on the % scale 0 is the no-effect control and ±100 the full control effect
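Fluorescent replication assay: 50 nM final substrate added after a 15 min room-temperature compound preincubation with 10 nM enzyme. Signal taken at 0 min and again at 10 min.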
ADP-Glo counter = qHTS for Inhibitors of PI5P4K: ADP-Glo counter assay. shares compounds with PI5P4K alpha inh. ADP-Glo detection counter-screen, luciferase luminescence, no enzyme. Potency, µM (series often up to 76.9 µM), without a hit: top-dose activity change, negative = inhibition, most hits filed as inhibitors. 1,100 tested, under 10 active. AID 743285, 2014
Numbers without * were called inactive; ? = inconclusive; . = no result shown; ! = a repeat was not active; [ ] = dose if it differs, or a comment. Hits are enriched below; roughly 2.8% of the tested compounds scored in any of these assays. Unless noted, the call rests on the fitted dose curve; in most records, active means well fitted curve in the direction sought with a large enough effect; inconclusive means small, poorly fitted or top-dose-only effect, or another doubt; inactive means no such curve, though single readings can be large; an effect the other way counts as inactive or inconclusive.

SMILES | POLK inh | FEN1 inhibitor | POLB inh | PI5P4K alpha inh | POLI inh | POLH inh | ADP-Glo counter
O=C(O)c1ccc2c(c1)ncn2-c1ccc(F)c(F)c1 | -11% | 14% | 10% | . | 6% | 2% | .
COc1ccccc1CNc1nc(NCc2ccc(C(C)C)cc2)c2sccc2n1 | . | . | . | . | . | . | -5%
Cc1ccccc1CNC(=O)c1ccc2nc([C@@H]3O[C@H](CO)[C@H](O)[C@H](O)[C@H]3O)[nH]c2c1 | . | . | . | -88* | . | . | 3%
O=C(CN1CCN(c2ccccc2F)CC1)NCc1ccccc1 | -5% | -1% | 4% | -14 | 49% | ? | 2%
CCCCC(=O)NC(=S)Nc1cccc(C(=O)O)c1 | -13% | 14% | 6% | 7 | 1% | -23% | .
CC(=O)c1ccc(OCc2c(-c3ccccc3)nnn2CC(=O)NS(=O)(=O)c2ccccc2C)cc1 | . | . | . | -51* | . | . | -4%
O=C(c1ccc(OCCN2CCCCC2)cc1)c1c(-c2ccc(O)cc2)sc2cc(O)ccc12 | -9%[60.1 µM] | -2% | -8%[57.1 µM] | -51*! | ? | -17% | -5%
COc1cc(OC)cc(-c2nnc(NC(=O)CCS(=O)(=O)c3ccc(C)cc3)o2)c1 | -23% | -13% | . | -50* | ? | -22% | 2%
COc1ccc(CCN(C)C(=O)c2cc(S(=O)(=O)N3CCCCC3)ccc2Cl)cc1OC | -2% | 1% | . | -3 | 37% | 1% | .
Cc1ccc(C(=O)OC(C)C(=O)c2cc(C)c(C)cc2C)o1 (stereo unspecified) | -16% | -11% | ? | 4 | -23% | -22% | .
COCc1cccc(-c2csc(C(C)(O)c3cccc(F)c3)n2)c1 (stereo unspecified) | . | . | . | 6 | . | . | .
c1cc2c3c(c1)CCCN3CCC2 | 12% | 11% | . | . | 19% | . | .
O=C1NC(c2cc(Cl)cc([N+](=O)[O-])c2O)Nc2ccccc21 (stereo unspecified) | 1% | -18% | -5% | -79* | -23% | -12% | 6%
O=c1cc(-c2ccccc2)nc2cc(-c3ccc(Br)cc3)[nH]n12 | -12% | -18% | -13% | -10 | -20% | -4% | .
COc1cc(OC)nc(Oc2cc(/C=N/O)ccc2OC)n1 | -1% | -10% | 2% | 0 | 8% | -5% | .
O=S(=O)(Nc1ccc(-c2ccc(N3CCCCCC3)nn2)cc1)c1ccc(C(F)(F)F)cc1 | -10%[60.1 µM] | -11% | 0% | . | -25% | -5% | .
O=C(CSC1=Nc2ccccc2N=C(c2ccc(F)cc2)C1)NCc1ccccc1 | -14%[60.1 µM] | 5% | -5% | . | 6% | -17% | .
Cc1ccc(S(=O)(=O)N(C(=O)c2ccco2)c2cc3sc(=O)oc3c3ccccc23)cc1 | -15% | -35% | 6% | -56* | ? | -11% | -1%
CCc1ccccc1N1CSC2=C(C#N)C(c3ccccc3F)CC(=O)N2C1 (stereo unspecified) | -6% | -29% | -27% | -60* | -8% | -8% | -8%
O=C(c1ccc2c(=O)n(-c3ccccc3)c(=O)[nH]c2c1)N1CCN(Cc2cccs2)CC1 | -1% | 17% | . | . | 18% | . | .
COCCn1nnnc1C(c1cc2cc(OC)c(OC)cc2[nH]c1=O)N1CCN(c2ccc(O)cc2)CC1 (stereo unspecified) | -27% | -11% | -3% | -54* | 45µM* | -9% | -4%
COc1cc(Br)cc(CNc2ccc(F)c([N+](=O)[O-])c2)c1O | -7% | -2% | -1% | -28 | 15% | -16% | 0%
CCN(C(=O)CSc1nnc(C)n1-c1ccccc1)C1CCS(=O)(=O)C1 (stereo unspecified) | 12% | -1% | 0% | 1 | 54% | -13% | .

Assay outcomes: PubChem, National Center for Advancing Translational Sciences (NCATS)
